Where two headings read alike, the source gives them in different places.
Tests used:
Parameters in all cases: species or system human, MV4-11 + K-562 + COLO205 + SK-N-BE2 + OVCAR-8
ACVR1B = details: read-out: apparent Kd, n = 1
CDC42 = details: read-out: apparent Kd; compound concentrations:100 nM and 1000 nM (sheet 'Samples'); n = 1
CSNK1A1 = details: read-out: apparent Kd, n = 1
CSNK1D = details: read-out: apparent Kd, n = 1
NQO2 = details: read-out: apparent Kd; compound concentrations:100 nM and 1000 nM (sheet 'Samples'); n = 1
TGFBR1 = details: read-out: apparent Kd; compound concentrations:100 nM and 1000 nM (sheet 'Samples'); n = 1
CIT = details: read-out: apparent Kd; compound concentrations: 100 nM and 1000 nM (sheet 'Samples'), CATDS: 6.8145894715466407E-2; n = 1
CSNK1E = details: read-out: apparent Kd; compound concentrations: 100 nM and 1000 nM (sheet 'Samples'), CATDS: 9.3100036539018993E-2; n = 1
DJA1 = test system: T1, DJA1; details: read-out: apparent Kd; compound concentrations: 100 nM and 1000 nM (sheet 'Samples'), CATDS: 6.7999729986940594E-2; n = 1
T1 construct: gene DNAJA1

GAK = details: read-out: apparent Kd; compound concentrations: 100 nM and 1000 nM (sheet 'Samples'), CATDS: 6.3982915513231806E-2; n = 1
MAPK10 = details: read-out: apparent Kd; compound concentrations: 100 nM and 1000 nM (sheet 'Samples'), CATDS: 7.0993589128773599E-2; n = 1
MAPK14 = details: read-out: apparent Kd; compound concentrations: 100 nM and 1000 nM (sheet 'Samples'), CATDS: 8.8352679979738905E-2; n = 1
MAPK9 = details: read-out: apparent Kd; compound concentrations: 100 nM and 1000 nM (sheet 'Samples'), CATDS: 6.4345745846517005E-2; n = 1
MAPKAPK2 = details: read-out: apparent Kd; compound concentrations: 100 nM and 1000 nM (sheet 'Samples'), CATDS: 0.114976727477382; n = 1
PKN3 = details: read-out: apparent Kd; compound concentrations: 100 nM and 1000 nM (sheet 'Samples'), CATDS: 6.6861054791119798E-2; n = 1
PRKCQ = details: read-out: apparent Kd; compound concentrations: 100 nM and 1000 nM (sheet 'Samples'), CATDS: 6.9749841239759497E-2; n = 1
ACVR2B = details: read-out: apparent Kd; compound concentrations: 100 nM and 1000 nM (sheet 'Samples'), CATDS: 1; n = 1
ADCK1 = details: read-out: apparent Kd; compound concentrations: 100 nM and 1000 nM (sheet 'Samples'), CATDS: 3.00594248157054E-2; n = 1
ADRBK1 = details: read-out: apparent Kd; compound concentrations: 100 nM and 1000 nM (sheet 'Samples'), CATDS: 2.4838233603700199E-2; n = 1
AKT1 = details: read-out: apparent Kd; compound concentrations: 100 nM and 1000 nM (sheet 'Samples'), CATDS: 2.84891592844819E-2; n = 1
AKT2 = details: read-out: apparent Kd; compound concentrations: 100 nM and 1000 nM (sheet 'Samples'), CATDS: 2.9280872528565802E-2; n = 1
CDK16 = details: read-out: apparent Kd; compound concentrations: 100 nM and 1000 nM (sheet 'Samples'), CATDS: 6.3577465529015803E-2; n = 1
CDK17 = details: read-out: apparent Kd; compound concentrations: 100 nM and 1000 nM (sheet 'Samples'), CATDS: 3.37360280865171E-2; n = 1
CDK1 = details: read-out: apparent Kd; compound concentrations: 100 nM and 1000 nM (sheet 'Samples'), CATDS: 2.7245131481605699E-2; n = 1
CDK2 = details: read-out: apparent Kd; compound concentrations: 100 nM and 1000 nM (sheet 'Samples'), CATDS: 4.36970242470427E-2; n = 1
CDK6 = details: read-out: apparent Kd; compound concentrations: 100 nM and 1000 nM (sheet 'Samples'), CATDS: 3.4671115454836803E-2; n = 1
CDK9 = details: read-out: apparent Kd; compound concentrations: 100 nM and 1000 nM (sheet 'Samples'), CATDS: 2.7346087342078398E-2; n = 1
CDKL5 = details: read-out: apparent Kd; compound concentrations: 100 nM and 1000 nM (sheet 'Samples'), CATDS: 8.0435969039111696E-2; n = 1
CLK1 = details: read-out: apparent Kd; compound concentrations: 100 nM and 1000 nM (sheet 'Samples'), CATDS: 3.0051387692213001E-2; n = 1
CLK2 = details: read-out: apparent Kd; compound concentrations: 100 nM and 1000 nM (sheet 'Samples'), CATDS: 4.01054923107644E-2; n = 1
CLK4 = details: read-out: apparent Kd; compound concentrations: 100 nM and 1000 nM (sheet 'Samples'), CATDS: 3.8689764998843801E-2; n = 1
DYRK1A = details: read-out: apparent Kd; compound concentrations: 100 nM and 1000 nM (sheet 'Samples'), CATDS: 7.8363262326560101E-2; n = 1
GSK3A = details: read-out: apparent Kd; compound concentrations: 100 nM and 1000 nM (sheet 'Samples'), CATDS: 0.62281927903821299; n = 1
GSK3B = details: read-out: apparent Kd; compound concentrations: 100 nM and 1000 nM (sheet 'Samples'), CATDS: 0.401572679379325; n = 1
ICK = details: read-out: apparent Kd; compound concentrations: 100 nM and 1000 nM (sheet 'Samples'), CATDS: 0.15504301579156199; n = 1
MAP2K1 = details: read-out: apparent Kd; compound concentrations: 100 nM and 1000 nM (sheet 'Samples'), CATDS: 2.5511986591555801E-2; n = 1
MAP2K2 = details: read-out: apparent Kd; compound concentrations: 100 nM and 1000 nM (sheet 'Samples'), CATDS: 2.5311950645342699E-2; n = 1
MAPK7 = details: read-out: apparent Kd; compound concentrations: 100 nM and 1000 nM (sheet 'Samples'), CATDS: 2.4862770710026599E-2; n = 1
NQO1 = details: read-out: apparent Kd; compound concentrations: 100 nM and 1000 nM (sheet 'Samples'), CATDS: 3.3718961414702597E-2; n = 1
PIM1 = details: read-out: apparent Kd; compound concentrations: 100 nM and 1000 nM (sheet 'Samples'), CATDS: 3.8297140879790803E-2; n = 1
PIM2 = details: read-out: apparent Kd; compound concentrations: 100 nM and 1000 nM (sheet 'Samples'), CATDS: 4.1089094062549299E-2; n = 1
PRKACG = details: read-out: apparent Kd; compound concentrations: 100 nM and 1000 nM (sheet 'Samples'), CATDS: 4.2614442075595102E-2; n = 1
PYGL = details: read-out: apparent Kd; compound concentrations: 100 nM and 1000 nM (sheet 'Samples'), CATDS: 2.55419672432197E-2; n = 1
RIOK2 = details: read-out: apparent Kd; compound concentrations: 100 nM and 1000 nM (sheet 'Samples'), CATDS: 2.90661770930771E-2; n = 1
[1] = compound concentrations:100 nM and 1000 nM (sheet 'Samples')

CN(C(=O)c1ccc(-c2cc(-c3c[nH]nc3-c3ccccn3)ccn2)cc1)C1CCOCC1 [GW810083X]
potency estimated from few doses (ACVR1B; [1]): 788 nM | potency estimated from few doses (CDC42): 1840 nM | potency estimated from few doses (CSNK1A1; [1]): 2390 nM | potency estimated from few doses (CSNK1D; [1]): 1940 nM | potency estimated from few doses (NQO2): 1200 nM | potency estimated from few doses (TGFBR1): 198 nM

Fc1ccc(-c2nn3ccccc3c2-c2ccncc2)cc1 [GW434756X]
potency estimated from few doses (ACVR1B; compound concentrations: 100 nM and 1000 nM (sheet 'Samples'), CATDS: 6.8235886805588605E-2): 1230 nM | potency estimated from few doses (CIT): 1230 nM | potency estimated from few doses (CSNK1A1; compound concentrations: 100 nM and 1000 nM (sheet 'Samples'), CATDS: 7.0903830983545899E-2): 1120 nM | potency estimated from few doses (CSNK1D; compound concentrations: 100 nM and 1000 nM (sheet 'Samples'), CATDS: 0.180022890791455): 233 nM | potency estimated from few doses (CSNK1E): 644 nM | potency estimated from few doses (DJA1): 1240 nM | potency estimated from few doses (GAK): 1440 nM | potency estimated from few doses (MAPK10): 1120 nM | potency estimated from few doses (MAPK14): 709 nM | potency estimated from few doses (MAPK9): 1420 nM | potency estimated from few doses (MAPKAPK2): 449 nM | potency estimated from few doses (PKN3): 1290 nM | potency estimated from few doses (PRKCQ): 1160 nM

Cc1ccc(Nc2ccnc(Nc3ccc(C)c(F)c3)n2)cc1O.Cl [GW582868A]
potency estimated from few doses (ACVR2B): 664 nM

O=C(Nc1n[nH]c2nnc(-c3cccnc3)cc12)C1CC1.O=C(O)C(F)(F)F [SB-675259-M]
potency estimated from few doses (ADCK1): 1030 nM | potency estimated from few doses (ADRBK1): 2130 nM | potency estimated from few doses (AKT1): 1240 nM | potency estimated from few doses (AKT2): 1130 nM | potency estimated from few doses (CDK16): 151 nM | potency estimated from few doses (CDK17): 726 nM | potency estimated from few doses (CDK1): 1460 nM | potency estimated from few doses (CDK2): 366 nM | potency estimated from few doses (CDK6): 671 nM | potency estimated from few doses (CDK9): 1440 nM | potency estimated from few doses (CDKL5): 87 nM | potency estimated from few doses (CLK1): 1030 nM | potency estimated from few doses (CLK2): 454 nM | potency estimated from few doses (CLK4): 498 nM | potency estimated from few doses (DYRK1A): 92.6 nM | potency estimated from few doses (GSK3A): 0.113 nM | potency estimated from few doses (GSK3B): 0.279 nM | potency estimated from few doses (ICK): 14.7 nM | potency estimated from few doses (MAP2K1): 1890 nM | potency estimated from few doses (MAP2K2): 1960 nM | potency estimated from few doses (MAPK7): 2120 nM | potency estimated from few doses (NQO1): 727 nM | potency estimated from few doses (PIM1): 512 nM | potency estimated from few doses (PIM2): 426 nM | potency estimated from few doses (PRKACG): 389 nM | potency estimated from few doses (PYGL): 1880 nM | potency estimated from few doses (RIOK2): 1160 nM
